# Assay results from PubChem BioAssay AID1491 (National Center for Advancing Translational Sciences (NCATS), 2009).
# Where “and” joins values, the source holds several entries; their conditions need not be identical. Equal values may be shown once. Results filed as inconclusive are left out. Unmarked numbers belong to inactive results. Calls of active or inactive are those of the source. Calls come from the whole dose curve; as a rule, active = well fitted inhibition curve with a large enough effect in the main read-out, with a control signal flat; inconclusive = small, poorly fitted or top-dose-only effect, or a change in a side signal; inactive = flat fitted curve, though single readings scatter.
# Molecular target: Neuropeptide S receptor (Homo sapiens) (UniProt Q6W5P4)
# Assay: Confirmation Concentration-Response Assay for Antagonists of the Neuropeptide S Receptor: cAMP Signal Transduction;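 for activity change, negative = inhibition: 0% = DMSO with NPS and full inhibition = wells lacking NPS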
# Conditions: CHO-NPSR cells, cAMP TR-FRET, antagonist mode; series mostly up to 22.3 µM; activity change, negative = inhibition: at the top concentration
# Outline: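 LANCE TR-FRET cAMP read-out: 665/620 nm emission ratio, with the 620 nm donor channel also reported, after 2 h RT detection. Stably transfected CHO-NPSR cells got compound titrations and 100 nM NPS in stimulation reagent for 60 min at 37C. IC50 came from Hill fits.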
# Potency is the fitted concentration of half-maximal effect.
# Sequence of Neuropeptide S receptor (Homo sapiens) (Q6W5P4 whole entry, looked up): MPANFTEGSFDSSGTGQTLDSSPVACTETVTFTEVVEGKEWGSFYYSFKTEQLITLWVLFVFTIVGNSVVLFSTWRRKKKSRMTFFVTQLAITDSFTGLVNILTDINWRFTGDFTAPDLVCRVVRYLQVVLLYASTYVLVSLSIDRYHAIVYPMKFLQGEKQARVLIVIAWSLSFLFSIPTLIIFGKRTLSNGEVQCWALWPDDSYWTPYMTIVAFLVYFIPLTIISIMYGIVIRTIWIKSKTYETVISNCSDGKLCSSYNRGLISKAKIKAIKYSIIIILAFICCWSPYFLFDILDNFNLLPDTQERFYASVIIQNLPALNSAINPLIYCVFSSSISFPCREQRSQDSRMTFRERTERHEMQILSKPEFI
Structure (SMILES),"activity change, negative = inhibition [%]",Potency
Oc1ccc(N=Nc2nccs2)c(O)c1,-6.18,
Cc1cc(N/N=C/c2ccccc2[N+](=O)[O-])nc(-n2nc(C)cc2C)n1,-5.67,
COc1cccc(C2c3c(ncn(-c4ccccc4)c3=N)Oc3ccc4ccccc4c32)c1 (configuration not stated),,2 µM (active) and 1.58 µM (active)
CCOc1ccc(C2c3c(ncn(-c4ccccc4)c3=N)Oc3ccc4ccccc4c32)cc1OCC (configuration not stated),,2 µM (active)
O=S1(=O)Nc2c(ccc3cccnc23)-c2ccccc21,,4.47 µM (active)
O=C(CSc1n[nH]c(-c2cccnc2)n1)Nc1ccnc2ccccc12,-2.52,
CCOC(=O)c1cnc(-n2nc(C)cc2C)nc1NC1CCCC1,-9.26,
O=C(O)CCCCCNc1nc(=S)[nH]c2ccccc12,-0.723,
O=[N+]([O-])c1ccc(N=Nc2ccc(O)cc2O)cc1,0.533,
O=C(Nc1nccs1)C1CCCN1S(=O)(=O)c1ccc(Cl)cc1 (configuration not stated),1.4,
Cc1ccc(S(=O)(=O)Nc2ccccc2CNc2c(C)n(C)n(-c3ccccc3)c2=O)cc1,-20.6,
Cc1nc(NC(=S)Nc2ccccc2)sc1C,-7.56,
O=C(Cc1ccccc1)Nc1ncnc2c1C(c1ccccc1)c1c(ccc3ccccc13)O2 (configuration not stated),,1.58 µM (active)
C/C(=N\Nc1ncc(Cl)cc1Cl)c1ccccn1,,5.62 µM (active)
Nc1ccc(-c2nc3c(Cl)cc(N)cc3[nH]2)cc1,-9.8,
COc1ccc(N=C2S/C(=C\c3ccc(N4CCOCC4)o3)C(=O)N2CCc2c[nH]c3ccccc23)cc1,,2.24 µM (active)
S=C(Nc1ccccc1)Nc1nccs1,-6.4,
CCC(Sc1ccc2nnc(-c3cccnc3)n2n1)C(=O)O (configuration not stated),,inactive
c1ccc(CSC2=NNC(c3ccccn3)S2)cc1 (configuration not stated),-10.1,

Structure (SMILES),"activity change, negative = inhibition [%]",Potency
C=CCOc1c(Cl)cc(CNc2ccc(N(C)C)cc2)cc1OC,-13.4,
O=c1cc(CNCCCO)c2ccccc2[nH]1,0.391,
CCCCOc1ccc(OCCCN2CCOCC2)cc1,-6.85,
O=C1OC(c2ccccc2)(c2ccccc2)N2CCN(C(=O)NCc3ccc(F)cc3)CC12 (configuration not stated),,0.0251 µM (active)
Cc1ccc(/C=C2\SC(=S)N(CC(=O)Nc3ncc(Cc4ccccc4Cl)s3)C2=O)cc1,-2.64,
O=[N+]([O-])c1cc2c(cc1/C=N/n1c(-c3ccccc3)n[nH]c1=S)OCO2,-1.53,
O=C(NCc1ccccc1)Nc1ncnc2c1C(c1ccccc1)c1c(ccc3ccccc13)O2 (configuration not stated),,2.24 µM (active)
NC(=S)N/N=C/c1ncc(C(F)(F)F)cc1Cl,-8.43,
COc1ccccc1-c1nnc(SC2CCc3ccccc3NC2=O)s1 (configuration not stated),-30,
CCN(CC)S(=O)(=O)c1ccc2c(c1)nc(SC(C)C(N)=O)n2-c1ccc(OC)cc1 (configuration not stated),-17.6,
CC1(C)O[C@@H]2C[C@H]3[C@@H]4C[C@H](F)C5=CC(=O)CC[C@]5(C)[C@H]4[C@@H](O)C[C@]3(C)[C@]2(C(=O)CO)O1,-6.23,
CN(C)c1nc(=Nc2cccc(Cl)c2)ss1,-8.2,
CCO[C@@H]1OC(C(=O)NCc2nc3ccccc3[nH]2)=C[C@H](c2ccc(C(F)(F)F)cc2)[C@H]1CCCO,-6.49,
O=C(Nc1cc(=O)[nH]c2nc(-c3ccc(Cl)cc3)nn12)c1ccccc1,,3.98 µM (active)
CCC(C)(C)NC(=O)Cc1ccc(C)cc1,11.3,
CCSc1nc2c(c(=O)n1Cc1ccccc1)SC(C)C2 (configuration not stated),-1.72,
O=C(c1ccccc1-c1nc2ccccc2[nH]1)N1CCCCC1,-21.1,
N#CC(C#N)=c1ccc2c(c1)NC1(CCCCC1)N=2,-11.4,
